From PubChem BioAssay (EPA / NIEHS) come the findings set out here.

The structures appear in SMILES notation. Results filed as inconclusive are left out. Activity calls are given as the source filed them. Rule for the calls, unless noted: active = hit-call score of the fitted dose curve at least 0.9, where 1 is the maximum; inactive = score below 0.9.

Read-out in assay [1]: Transforming Growth Factor (TGFB1), TGFB1 (gene 7040)
The experiment in a line: LTEA_HepaRG_TGFB1: Life Technologies and Expression Analysis (LTEA) Assay for Transforming Growth Factor (TGFB1) Transporter using HepaRG (AID 2283533). To be noted: mRNA level, 48 h; actives raise or lower the signal. The procedure, abridged:
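Eight-point concentration-response (max 100 uM, half-log) in HepaRG under serum-free induction conditions, 48 h. TGFB1 mRNA by qRT-PCR, housekeeping-normalized.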

Read-out in assay [2]: Tumor necrosis factor receptor 1 (TNFRSF1A), TNFRSF1A (gene 7132)
The experiment in a line: LTEA_HepaRG_TNFRSF1A: Life Technologies and Expression Analysis (LTEA) Assay for Tumor necrosis factor receptor 1 (TNFRSF1A) using HepaRG (AID 2283535). As to conditions: mRNA level, 48 h; actives raise or lower the signal. A digest of the protocol: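 Assay uses 48 h chemical treatment of differentiated HepaRG monolayers, tested in duplicate at eight concentrations from 100 uM downward in 0.5% DMSO. mRNA is normalized to ACTB, GAPDH and POLR2A, with induction or suppression fitted relative to vehicle.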

Read-out in assay [3]: Thyroid Hormone Responsive (THRSP), THRSP (gene 7069)
Nature of the assay: LTEA_HepaRG_THRSP: Life Technologies and Expression Analysis (LTEA) Assay for Thyroid Hormone Responsive (THRSP) using HepaRG (AID 2283536). As to conditions: mRNA level, 48 h; actives raise or lower the signal. A digest of the protocol: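 Differentiated HepaRG cells treated 48 h in serum-free induction medium with 8 half-log concentrations up to 100 uM (0.5% DMSO), duplicates. THRSP mRNA by TaqMan qRT-PCR normalised to ACTB, GAPDH, POLR2A; bidirectional fit versus DMSO.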

Read-out in assay [4]: Cellular tumor antigen p53 (Homo sapiens) (UniProt P04637)
The experiment in a line: LTEA_HepaRG_TP53: Life Technologies and Expression Analysis (LTEA) Assay for Tumor Protein P53 (TP53) using HepaRG (AID 2283537). To be noted: mRNA level, 48 h; actives raise or lower the signal. The procedure, abridged:
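Differentiated HepaRG cells in serum-free induction medium exposed 48 h in duplicate to 8 half-log concentrations, top 100 uM, 0.5% DMSO. TP53 mRNA by TaqMan qRT-PCR (Fluidigm), normalized to ACTB, GAPDH, POLR2A; fitted bidirectionally versus DMSO.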

Read-out in assay [5]: UDP glucuronosyltransferase (UGT1A6), UGT1A6 (gene 54578)
The experiment in a line: LTEA_HepaRG_UGT1A6: Life Technologies and Expression Analysis (LTEA) Assay for UDP glucuronosyltransferase (UGT1A6) using HepaRG (AID 2283539). As to conditions: mRNA level, 48 h; actives raise or lower the signal. The procedure, abridged: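 Measures mRNA change in HepaRG hepatic cells exposed 48 h to chemicals (eight-point, maximum 100 uM, 0.5% DMSO vehicle) in serum-free induction medium. Expression normalized to endogenous controls; DMSO served as negative control and baseline.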

Read-out in assay [6]: X-box binding protein 1 (XBP1), XBP1 (gene 7494)
The experiment in a line: LTEA_HepaRG_XBP1: Life Technologies and Expression Analysis (LTEA) Assay for X-box binding protein 1 (XBP1) using HepaRG (AID 2283540). As to conditions: mRNA level, 48 h; actives raise or lower the signal. A digest of the protocol: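 Eight concentrations (half-log, highest 100 uM, 0.5% DMSO) tested in duplicate on HepaRG cells over 48 h in serum-free induction medium; qRT-PCR of XBP1 normalised to ACTB, GAPDH, POLR2A.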

The nature of assay [7]: LTEA_HepaRG_LDH_cytotoxicity: Cytotoxicity Assessment in the Life Technologies and Expression Analysis (LTEA) Assay (AID 2283563; active = hit-call score of the fitted dose curve at least 0.9, where 1 is the maximum;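 for AC50: LDH activity released into spent culture medium as a marker of cell death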). A digest of the protocol: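 Spent-medium LDH after 48 h chemical exposure of HepaRG cells in serum-free induction medium; eight concentrations, half-log dilutions from 100 uM, duplicate wells, fitted upward relative to 0.5% DMSO.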
Read-out in assay [8]: UDP glucuronosyltransferase (UGT1A1), UGT1A1 (gene 54658)
Nature of the assay: LTEA_HepaRG_UGT1A1: Life Technologies and Expression Analysis (LTEA) Assay for UDP glucuronosyltransferase (UGT1A1) using HepaRG (AID 2283538). To be noted: mRNA level, 48 h; actives raise or lower the signal. The procedure, abridged: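 HepaRG cells, 0.5% DMSO vehicle, 48 h exposure in serum-free induction medium to 8-point half-log series topping at 100 uM, in duplicate. UGT1A1 mRNA by Fluidigm qRT-PCR, normalized to ACTB/GAPDH/POLR2A; bidirectional fit versus DMSO.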

Assay [9] can be described thus: ATG_XTT_Cytotoxicity: Cytotoxicity Assessment in the Attagene TRANS-FACTORIAL HepG2 Assay (AID 2283584; active = hit-call score of the fitted dose curve at least 0.9, where 1 is the maximum). The procedure, abridged: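 24 h chemical exposure of reporter-transfected HepG2; XTT signal loss vs DMSO indicates cytotoxicity.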

Sequence of Cellular tumor antigen p53 (Homo sapiens) (P04637 whole entry, looked up): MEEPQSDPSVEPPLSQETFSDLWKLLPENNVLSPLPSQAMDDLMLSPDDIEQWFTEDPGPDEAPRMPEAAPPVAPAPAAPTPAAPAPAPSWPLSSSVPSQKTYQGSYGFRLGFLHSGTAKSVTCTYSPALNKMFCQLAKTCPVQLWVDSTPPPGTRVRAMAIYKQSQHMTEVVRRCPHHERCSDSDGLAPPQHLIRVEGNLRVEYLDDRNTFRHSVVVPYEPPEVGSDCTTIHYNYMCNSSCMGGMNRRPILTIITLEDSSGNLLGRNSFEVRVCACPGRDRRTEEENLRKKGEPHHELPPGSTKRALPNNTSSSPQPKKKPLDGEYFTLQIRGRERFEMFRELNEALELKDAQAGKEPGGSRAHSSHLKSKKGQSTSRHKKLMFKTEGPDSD

On to `Oc1ccccc1Cl`, for which the call in assay [1], in [2], in assay [3], in assay [4], in [5] and in assay [6] was inactive. Further, in assay [7], the call was inactive.

As to `CCOC(=O)[C@]1(c2ccccc2)Oc2ccccc2[C@@H]1N`, the call in assay [1] and in [6] was inactive. The concentration at half-maximal activity (AC50) in assay [2] is 90.8 µM (active); in [3] it was 3.18 µM (active); in [5] it was 80 µM (active); in assay [7], 77.6 µM (active).

For the compound `O=[N+]([O-])C(Br)(CO)CO`, the call in assay [1], in assay [2], in assay [3], in assay [8], in assay [5] and in assay [6] was inactive. Further, the call in assay [7] and in assay [9] was inactive.

Consider `COC(=O)c1ccccc1N`, for which the compound was classed as inactive in assay [1], in assay [2], in assay [3], in [4], in assay [5] and in [6]. Moreover, the compound was classed as inactive in assay [7] and in assay [9].

In the case of `Nc1ccc(Oc2ccc(N)cc2)cc1`, the call in assay [1], in [2], in [3], in assay [4], in [5] and in assay [6] was inactive. Besides, the call in assay [7] and in assay [9] was inactive.

In the case of `CCOc1cccc(C2(N3CCN(c4ccccc4)CC3)CCC(C)CC2)c1` (stereo not given), the result in [1], in assay [2], in [3], in assay [4], in assay [5] and in assay [6] was inactive. Besides, the outcome in assay [7] was inactive.

As for `CC(C)N(Cc1ccccc1)C(=O)C(C)(C)C`, the outcome in assay [1], in assay [2], in [3], in assay [4], in assay [5] and in [7] was inactive. The compound was classed as inactive in assay [9]. Besides, the concentration at half-maximal activity (AC50) in assay [8] was 6.96 µM (active).

For the compound `CN(C)c1ccc(C(=O)c2ccc(N(C)C)cc2)cc1`, the outcome in assay [1], in [2], in assay [3], in assay [4], in assay [5] and in assay [6] was inactive. Further, the outcome in [7] and in assay [9] was inactive.

Regarding `C[N+](C)(C)CC1CO1` (stereo not given), the outcome in assay [1], in [2], in [3], in assay [4], in assay [5] and in [6] was inactive. Moreover, the result in assay [7] and in [9] was inactive.

`CCCCC(CC)COC(=O)c1ccc(C(=O)OCC(CC)CCCC)c(C(=O)OCC(CC)CCCC)c1` (stereo not given): the compound was classed as inactive in assay [1], in assay [2], in [3], in assay [4], in assay [5] and in [6]. In addition, the compound was classed as inactive in assay [7] and in assay [9].

For the compound `O=C1CCCO1`, the result in [1], in [3], in [6], in [7] and in assay [9] was inactive. Besides, the AC50 is 77 µM (active) in assay [2], 50 µM (active) in assay [4] and 50 µM (active) in assay [5].

Take `Cc1cccc(N)c1N`: the compound was called inactive in [1], in assay [4], in assay [5] and in [7]. Further, the figures for the concentration at half-maximal activity (AC50) in [3] and in assay [6] were 32.3 µM (active) and 50 µM (active), respectively.

In the case of `CC(C)(O)c1cnn2c(-c3ccc(F)c(-c4c(F)cccc4C#N)c3)cnc2n1`, the call in assay [1], in assay [2], in assay [3], in [4], in [5] and in assay [6] was inactive. Moreover, the call in assay [7] was inactive.

Consider `N#CC(Br)Br`, for which the outcome in assay [1], in assay [2], in assay [3], in assay [5], in assay [6] and in [7] was inactive.

Take `CCN(CC)N=O`: the outcome in assay [1], in assay [2], in assay [3], in assay [4], in assay [5] and in assay [6] was inactive. Further, the compound was classed as inactive in assay [7] and in [9].

As for `CCC(C)c1ccc(O)cc1` (stereo not given), the compound was called inactive in assay [1], in [2], in [3], in [4], in [8] and in [5]. The compound was called inactive in assay [6], in assay [7] and in [9].

Consider `O=Cc1ccco1`, for which the compound was classed as inactive in [1], in [2], in assay [3], in assay [4], in assay [5] and in assay [6].

Take `COP(=S)(OC)SCN1C(=O)c2ccccc2C1=O`: the compound was called inactive in assay [1], in assay [2], in assay [3], in assay [4], in [5] and in [6]. Also, in assay [7], the compound was called inactive.

As for `Clc1ccc(C(c2ccc(Cl)cc2)C(Cl)Cl)cc1`, the compound was called inactive in assay [1], in [2], in assay [4], in assay [5], in [6] and in assay [7]. The call in [9] was inactive. The AC50 in [3] was 90.5 µM (active).

Consider `Clc1ccccc1Cl`, for which the call in [1], in [2], in assay [3], in assay [8], in assay [5] and in [6] was inactive. Besides, the outcome in [7] and in assay [9] was inactive.

`O=P(OCCCl)(OCCCl)OCCCl`: the result in [1], in assay [2], in assay [3], in [4], in assay [8] and in assay [5] was inactive. Further, the outcome in [6], in assay [7] and in assay [9] was inactive.

For the compound `CC(O)CCO` (stereo not given), the outcome in assay [1], in assay [2], in assay [3], in assay [4], in [5] and in [6] was inactive. Further, in assay [7], the result was inactive.

As for `Cn1cc(-c2ccccc2)c(=O)c(-c2cccc(C(F)(F)F)c2)c1`, the call in assay [1], in assay [2], in assay [3], in assay [4], in assay [5] and in assay [7] was inactive. In addition, the compound was called inactive in assay [9]. Moreover, the concentration at half-maximal activity (AC50) in [6] was 15 µM (active).

For the compound `Brc1ccc(Oc2ccccc2)cc1`, the compound was called inactive in assay [1], in assay [2], in [3], in assay [4], in assay [5] and in [6]. Also, in assay [7], the compound was classed as inactive.
